# This is a sample that favours compounds with a hit; in the whole collection about 22% have one here.
# CYP2C9 inh = blockers of cytochrome P450 2C9 activity – biochemical, luminescence, ADME assay, primary screen | P11712 | CYP2C9 Supersomes, luciferin-H conversion | inhibition, % at 5 µM | hit rate 20% among 96,000 | AID 777, 2007;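 active = blocking of liver enzyme CYP2C9 beyond about 50% at 5 µM, limit read from the data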
# Target sequence (P11712 whole entry, looked up): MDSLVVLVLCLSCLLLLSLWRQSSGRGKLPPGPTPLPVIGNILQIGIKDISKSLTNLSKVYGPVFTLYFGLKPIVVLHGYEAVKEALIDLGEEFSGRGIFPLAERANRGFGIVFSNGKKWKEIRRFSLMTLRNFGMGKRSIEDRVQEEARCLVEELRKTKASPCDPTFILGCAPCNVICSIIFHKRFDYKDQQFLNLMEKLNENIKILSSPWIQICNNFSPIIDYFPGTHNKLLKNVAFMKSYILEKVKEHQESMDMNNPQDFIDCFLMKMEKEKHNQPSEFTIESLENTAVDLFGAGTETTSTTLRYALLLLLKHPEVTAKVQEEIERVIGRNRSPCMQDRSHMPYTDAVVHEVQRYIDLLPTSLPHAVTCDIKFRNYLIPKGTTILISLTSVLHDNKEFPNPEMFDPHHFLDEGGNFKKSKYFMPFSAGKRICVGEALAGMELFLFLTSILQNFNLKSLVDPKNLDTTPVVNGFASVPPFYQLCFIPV
# cytoskel mod = modifiers of F-actin cytoskeleton organization, primary screen, imaging, HUVEC, phalloidin staining, high-content imaging; HUVEC TNFa F-actin phalloidin imaging; inhibition, % at 2 µM; hit rate 0.18% among 91,000;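 active = inhibition above the batch mean plus 3 SD and confirmed as a hit by visual image inspection, cut at about 30% in these data, passing the limit was not always enough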
# E-sel TNF inh = E-selectin induction blockers in HUVEC – imaging, immunofluorescence, high content, primary screen; HUVEC TNFa-induced E-selectin immunofluorescence; inhibition, % at 2 µM; hit rate 0.71% among 120,000;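 active = inhibition above the batch mean plus 3 SD, and confirmed as a hit on visual image review, cut at about 43% in these data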
# CYP2C19 inh = blockers of cytochrome P450 2C19 activity – biochemical, luminescence, ADME assay, primary screen. P33261. CYP2C19 Supersomes, luciferin-H EGE luminescence, 30 min. inhibition, % at 5 µM. hit rate 21% among 96,000. AID 778, 2007;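 active = CYP2C19 inhibition above a set limit at 5 µM in the primary screen, cut at about 50% in these data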
# CYP2C19 act = human CYP2C19 activators, primary screen, biochemical, luminescence | recombinant CYP2C19, luciferin-H EGE luminescence; stronger effect = higher value; 0 = fully inhibited enzyme, 1 = untreated enzyme | activation factor at 5 µM | 96,000 tested, under 10 active;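 active = activation factor of at least 2 at 5 µM in the primary screen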
# CYP2C9 activ = human CYP2C9 activators, primary screen, biochemical, luminescence | Cytochrome P450 2C9 (Homo sapiens), P11712 | recombinant CYP2C9, luciferin-H conversion; stronger effect = higher value; factor 1 = untreated enzyme, 0 = blocked | activation factor at 5 µM | hit rate 1.4% among 96,000 | AID 1024, 2008;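 active = activation factor of 2 or more for CYP2C9 at a 5 µM dose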
# A number is an active result; 0 = inactive; ? = inconclusive; - = no result shown.
SMILES,CYP2C9 inh,cytoskel mod,E-sel TNF inh,CYP2C19 inh,CYP2C19 act,CYP2C9 activ
CCOc1ccc(N(CC(=O)Nc2cccc(Cl)c2)S(=O)(=O)c2c(C)noc2C)cc1,0,0,-,0,0,0
CC(=O)c1ccc(-n2nnnc2SCC(=O)NNC(=O)c2ccco2)cc1,0,0,-,0,0,0
CCOc1cc(/C=C(/C#N)C(=O)Nc2ccc(O)cc2)cc(Br)c1O,94.0,0,0,61.2,0,0
Cc1ccc(CCNC(=O)NC(C)(C)C)cc1,0,0,0,0,0,0
C=C(C)c1cccc(C(C)(C)NC(=O)Nc2cc(C)ccc2OC)c1,0,0,0,0,0,0
c1ccc(-c2nnc(SCc3nc4ccccc4[nH]3)n2Cc2ccco2)cc1,59,0,0,0,0,0
CC(C(=O)Nc1cc(C(F)(F)F)ccc1N1CCOCC1)N1C(=O)C2CC=CCC2C1=O (stereo not drawn),0,0,0,0,0,0
CCN(CC)S(=O)(=O)c1cccc(-c2nnc(SCC(=O)c3cc(C)n(C)c3C)o2)c1,0,0,-,0,0,0
CC(C)(C)c1ccc(CN2N=Nc3ccccc3S2(=O)=O)cc1,0,0,0,0,0,0
C/C(=N/NC(=O)Cn1nc2ccccc2n1)c1ccc(F)cc1,-,-,0,-,-,-
Cc1cc(N2CCN(c3ccc([N+](=O)[O-])c4cccnc34)CC2)c2ccccc2n1,-,-,0,-,-,-
CCOc1cccc(C(=O)Nc2ccc3oc(Cc4ccc(Cl)cc4)nc3c2)c1,58.2,0,0,0,0,0
COc1ccc(N(CC(O)CN2C(=O)NC(C)(C)C2=O)S(=O)(=O)c2ccccc2)cc1 (stereo not drawn),0,0,0,0,0,0
O=S(=O)(Nc1nc2ccccc2nc1N1CCN(c2ccccc2F)CC1)c1ccc(Cl)cc1,100,0,0,0,0,0
COCCCNC(=O)c1ccc(-c2csc(C)n2)cc1,-,-,0,-,-,-
COc1ccc(N=C2C(=Nc3ccc(OC)cc3)N(c3ccc(OC)cc3)C(=S)N2C)cc1,53,0,0,68,0,0
CCn1nnnc1SCC(=O)Nc1ccc(OCc2ccccc2)cc1,-,0,0,-,-,-
CCOc1ccc(NC(=O)CSc2ncn[nH]2)c([N+](=O)[O-])c1,-,-,0,-,-,-
COc1ccc(-n2ncc3c(NCc4ccccn4)ncnc32)cc1,53,-,0,61,0,0
COc1cccc(CN(C)CC(=O)Nc2cccc(C(F)(F)F)c2)c1OC,-,-,0,-,-,-
O=C(OCC(=O)N1CCN(c2ccccc2)CC1)c1ccc2ncsc2c1,0,?,0,73,0,0
O=C1CC(N2CCN(c3nc4ccccc4s3)CC2)C(=O)N1Cc1cccs1 (stereo not drawn),69,0,0,0,0,0
CS(=O)(=O)N1CCc2cc(-c3csc(NCC4CCCO4)n3)ccc21 (stereo not drawn),-,-,0,-,-,-
CCSc1nnc(NC(=O)CN(C)S(=O)(=O)c2ccc(F)cc2)s1,75,0,-,81,0,0
CN(CC(=O)Nc1ccc(Cl)cc1)S(=O)(=O)c1cccc2cccnc12,68,0,0,0,0,0
SMILES,CYP2C9 inh,cytoskel mod,E-sel TNF inh,CYP2C19 inh,CYP2C19 act,CYP2C9 activ
COC(=O)CSc1nc2nc(C)c(Br)cc2[nH]1,0,?,0,0,0,0
CCOC(=O)c1sc(=S)n(-c2cccc(C(F)(F)F)c2)c1SC,60.7,0,0,0,0,0
Cn1nc(C(=O)N2CCN(S(=O)(=O)c3ccccc3)CC2)c2ccccc2c1=O,0,0,0,0,0,0
COC(=O)c1cc2oc(C)cc2n1CC(=O)N(C)c1ccccc1,0,0,0,64.4,0,0
Brc1ccccc1OCCCn1cnc2ccccc21,60.0,0,0,58.2,0,0
Cc1coc2cc3oc(=O)c4c(c3cc12)CCCC4,74,0,-,0,0,0
O=c1cc(N2CCC3(CC2)OCCO3)[nH]c(=O)n1-c1ccc(Br)cc1,-,0,0,-,-,-
Cc1c(Cl)c(C(=O)NNC(=S)Nc2ccccc2)nn1C,0,0,0,77.7,0,0
O=S(=O)(NCCSc1nnc(-c2ccco2)n1-c1ccccc1)c1ccccc1,83.0,0,0,76.4,0,0
Cn1c(=O)nc2n(Cc3ccccc3)c3cccc(Cl)c3cc-2c1=O,-,-,0,-,-,-
COC(=O)c1c(SCC(=O)Nc2ccc(C)cc2)nc(=O)[nH]c1C,-,-,0,-,-,-
O=c1c2ccccc2ncn1-c1ccc2c(c1)OCCO2,0,0,0,0,0,0
CC1CCc2c(nc3ncnn3c2N2CCN(c3ccccc3F)CC2)C1 (stereo not drawn),66,-,-,0,0,0
Cc1cccc(NCc2cc(Cl)cc(Cl)c2O)n1,-,0,0,-,-,-
CCOC(=O)N1CCC(Nc2c(N3CCN(c4cccc(C(F)(F)F)c4)CC3)c(=O)c2=O)CC1,58,0,0,0,0,0
Cc1ccccc1OCc1nnc(SCC(=O)NCc2ccccc2)n1C,0,0,0,0,0,0
O=C1NCCN1C(=O)C12CC3CC(CC(C3)C1)C2,0,-,-,0,0,0
O=C(COc1ccccc1)NC(NC(=S)Nc1ccccc1O)C(Cl)(Cl)Cl (stereo not drawn),83,0,0,93,0,0
Nc1c(C(=O)NC2CCCCC2)c2nc3ccccc3nc2n1/N=C/c1ccco1,0,-,-,0,0,0
Cn1cc(C(N)=O)c2ccccc21,-,-,0,-,-,-
CCOc1ccc(NS(=O)(=O)c2ccc(NS(=O)(=O)c3ccc(SC)cc3)cc2)cc1,87,0,0,0,0,0
O=C(COC(=O)c1ccc(S(=O)(=O)N2CCCC2)cc1)NCc1ccc(Cl)cc1,54,0,0,0,0,0
COc1ccc(-c2noc(N(C)CC(=O)Nc3cccc(C(F)(F)F)c3)n2)cc1,0,0,0,0,0,0
CC(=O)Nc1ccccc1NC(=O)CN(C)S(=O)(=O)c1ccc(C)cc1,0,0,0,80,0,0
CN(C(=O)C12CC3CC(CC(C3)C1)C2)C1CCS(=O)(=O)C1 (stereo not drawn),0,0,0,0,0,0
SMILES,CYP2C9 inh,cytoskel mod,E-sel TNF inh,CYP2C19 inh,CYP2C19 act,CYP2C9 activ
CCNC(=O)CSc1nc2cc(OC)c(OC)cc2c(=O)n1CCC1=CCCCC1,52,-,-,52,0,0
Cc1ccc(C(c2nnnn2CC2CCCO2)N2CCN(c3cccc(C)c3C)CC2)cc1 (stereo not drawn),70,0,-,0,0,0
COC(=O)C1=C(C(=O)OC)C2(OC1c1ccccc1C)C(=O)c1ccccc1C2=O (stereo not drawn),-,0,0,-,-,-
Cc1ccc(NC(=O)CN(c2ccccc2F)S(C)(=O)=O)cc1,0,-,0,76,0,0
CCn1c(SCc2nc3sc(C(=O)O)c(C)c3c(=O)[nH]2)nc2ccccc21,55.4,0,0,0,0,0
CCCC(=O)NCCc1nc2ccccc2n1C,0,-,0,0,0,0
COc1ccccc1CNn1c(-c2cccc(C)c2)nc2ccccc2c1=O,86,0,0,97,0,0

# Source: PubChem BioAssay (several laboratories)
